The structures appear in SMILES notation. Among all 300,000 compounds or so, about 3,700 (1.2%) were called active. Entries that show only a call come without a potency. Roughly 20% stayed inconclusive and do not appear here. The call rests on the fitted dose curve; tested in HEK293 cells. Many of the other results were omitted from the sample, so actives are more common in it than they were.
Potency means the concentration at half of the fitted maximal effect.

A short description of the assay: qHTS for Inhibitors of binding or entry into cells for Lassa Virus. Further: nearly all actives have a fitted effect of over 50% in size. As to conditions: Lassa virus pseudotype entry inhibition, cell reporter; series mostly up to 37.9 µM.
As to `CCN1CCC(N(Cc2ccc(F)cc2)C(=O)Nc2cc(C)ccc2C)CC1`, the Potency result was “inactive”. Regarding `O=c1[nH]c(N2CCN(Cc3ccc4c(c3)OCO4)CC2)nc2c1CCCC2`, the Potency entry is “inactive”. The result for `OC1CCCN(c2ncnc3c2nnn3Cc2c(F)cccc2Cl)C1` (stereo not given) reads 6.31 µM (active); that for `CCOC(=O)C1CCN(C(=O)COc2cccc3ccccc23)CC1`, “inactive”; that for `Fc1ccc(N2CCN(Cc3ccc4c(c3)OCO4)CC2)cc1`, “inactive”. Take `COC(=O)c1ccc(C(=O)OC)c(NC(=S)N2CCCCC2)c1`: the Potency entry was “inactive”. The result for `O=C1CCN(C(=S)NCCc2ccccc2)CC1` reads “inactive”; that for `CC(=O)OC1C2(CC3N4C(=O)C5(CO)SSC4(CC31O)C(=O)N5C)OC(C)C(C)(C)C2=O` (stereo not given), 1.58 µM (active); that for `Cc1ccccc1NC(=O)c1cc(S(=O)(=O)N2CCOCC2)cs1`, “inactive”. Take `C/C(=C\C(=O)c1ccc(Br)cc1)N1CCCCC1`: the Potency entry was “inactive”.

Take `Cc1ccccc1NC(=O)NNC(=O)OC(C)(C)C`: the Potency entry was “inactive”. The result for `COC(=O)c1ccccc1NC(=O)C(Cc1ccccc1)N1Cc2ccccc2C1=O` (stereo not given) reads “inactive”. The result for `O=C(CSc1ncnc2sccc12)N1CCN(C(=O)c2cccs2)CC1` reads “inactive”; that for `c1c2c(cc3sc(N4CCCCC4)nc13)OCCO2`, 1.58 µM (active).

As to `O=C(Nc1c(Br)cc2c(c1Br)Cc1cc([N+](=O)[O-])ccc1-2)C(Cl)Cl`, the Potency entry was “inactive”. The result for `CC(C)(C)C(=O)COC(=O)c1cc(S(=O)(=O)N2CCCCC2)ccc1N1CCOCC1` reads “inactive”; that for `CCN(c1ccccc1)S(=O)(=O)c1ccc(NC(=O)C(C)(C)C)cc1`, 14.6 µM (active); that for `Cc1c(C(=O)Nc2cccc(S(=O)(=O)N3CCOCC3)c2)oc2ccccc12`, “inactive”. The result for `C=CCn1cc(C(=O)NCc2ccc(Cl)cc2)c(=O)c2cc(S(=O)(=O)N(CC)CC)ccc21` reads 0.398 µM (active); that for `CCc1cccc(C)c1NC(=S)N(CCCN1CCN(C)CC1)Cc1cccs1`, “inactive”; that for `CCN1CCN(C(=O)c2ccccc2N(C)S(=O)(=O)c2ccc(C)cc2)CC1`, “inactive”.

With `CCOC(=O)C1CCCN(C(=O)c2sc3nc(C)nc(N4CCOCC4)c3c2C)C1` (stereo not given), the Potency entry is “inactive”. For the molecule `O=C(Nc1c[nH]c(=O)[nH]c1=O)OCc1ccccc1`, the Potency result is “inactive”. The result for `Cc1oc(-c2ccccc2)nc1Cn1c(SCc2cccc(C(F)(F)F)c2)nc2cccnc21` reads “inactive”. The result for `OC(CN=c1sc2ccccc2n1CC(O)COc1ccccc1)COc1ccccc1` (stereo not given) reads 20.6 µM (active); that for `CC1=CC(C)(C)Nc2ccc(OC(=O)CN3C(=O)C4CCCCC4C3=O)cc21` (stereo not given), “inactive”; that for `COc1ccc2c(CNCCc3ccccc3C)c(C(=O)O)n(Cc3ccccc3C)c2c1`, “inactive”. The result for `CCC(C(=O)NC1CCCC1)N(C(=O)c1snc(C(N)=O)c1N)c1ccc2c(c1)OCCO2` (stereo not given) reads “inactive”; that for `Cc1nnc(SCC(=O)N2c3ccccc3C(C)(c3ccc(Cl)cc3)CC2(C)C)s1` (stereo not given), 10 µM (active). With `COc1ccc(CC(=O)NC(C)c2ccc(Cl)c(Cl)c2)cc1S(=O)(=O)N1CCOCC1` (stereo not given), the Potency result is “inactive”. The result for `Cn1c2ccccc2c2c(C(=O)N3CCN(c4ccc(F)cc4)CC3)cn(C3CCCC3)c(=O)c21` reads 10 µM (active); that for `Cn1cc(/C=C/c2nc3ccccc3c(=O)n2-c2cccc([N+](=O)[O-])c2)c2ccccc21`, “inactive”; that for `Cc1cccc(C(=O)NNC(=O)CSc2nnc(C(C)C)n2C)c1`, “inactive”.

Turning to `CCCCCCn1c(CN2CCCCC2)nc2c1c(=O)n(C)c(=O)n2C`, the Potency entry is “inactive”. The result for `CCOc1ccc(C(=O)NCC(=O)N2CCCCCCC2)cc1OCC` reads “inactive”. For the molecule `COc1ccc(C/C(N)=N/OC(=O)c2ccco2)cc1OC`, the Potency entry was “inactive”. The result for `O=C(CSc1nc2[nH]ncc2c(=O)n1-c1ccccc1)N1CCCc2ccccc21` reads “inactive”. The result for `NC(=O)C1(Nc2ccccc2Cl)CCCC1` reads “inactive”; that for `O=C(CSC(=S)N1CCOCC1)c1ccccc1`, 14.6 µM (active); that for `O=C1NCC(Nc2ccccc2)C(=O)N1` (stereo not given), “inactive”. The result for `COc1cccc(CNC(=O)c2ccc3c(c2)sc2nc(-c4cccc(OC)c4)cn23)c1` reads “inactive”; that for `Cc1ccc(CSCC(=O)N(C)CC(=O)Nc2ccc(C)cc2)cc1`, “inactive”.

With `Fc1ccccc1OCCCCn1cncn1`, the Potency entry is “inactive”. The result for `CCOC(=O)CN1C(C(=O)c2ccccc2)=C(OC(=O)C(C)(C)C)c2ccccc2S1(=O)=O` reads “inactive”; that for `O=C(Nc1nncs1)c1ccccc1NS(=O)(=O)c1cccs1`, “inactive”. Regarding `COc1cccc(CC(=NO)c2cccc(OC)c2)c1`, the Potency result was “inactive”. The result for `Cc1cc(Br)ccc1NC(=S)NC1CCCC1` reads “inactive”; that for `NS(=O)(=O)c1ccc(N=Nc2c(=O)[nH]c3ccc4[nH]cccc4c23)cc1`, 0.628 µM (active). The result for `Cc1ccc(-c2cc(C(=O)NC3CCN(Cc4ccccc4)CC3)c3ccccc3n2)cc1` reads “inactive”; that for `COc1cccc(/C=N/NC(=O)c2[nH]nc3c2CCc2ccccc2-3)c1O`, 12.6 µM (active).

In the case of `CC(C)(C)C(=O)Nc1cccc(-c2ccc[nH]2)n1`, the Potency result is “inactive”.

On to `Cc1cc(C(=O)N/N=C/c2ccccn2)c2ccccc2n1`, for which the Potency result was “inactive”. The result for `Fc1ccc(-n2ncc3c(Nc4ccc(Oc5ccccc5)cc4)ncnc32)cc1` reads “inactive”.

Consider `Cc1ccc(-n2ncc3c2CC(C)(C)CC3NC(=O)Cc2c(C)noc2C)cc1` (stereo not given), for which the Potency result was “inactive”. As for `O=C(O)C(=Cc1ccccc1[N+](=O)[O-])c1ccccc1`, the Potency result is “inactive”.

As for `Nc1ncc(-c2cc3ccccc3oc2=O)s1`, the Potency result was “inactive”. Turning to `Oc1ccc(Cl)cc1/C=N/c1nc2ccccc2[nH]1`, the Potency result was “inactive”. On to `Cc1ccccc1-c1nc2scc(CCNC(=O)C(=O)Nc3ccc(F)cc3F)n2n1`, for which the Potency result is “inactive”. The result for `CCc1ccc2nc(N(CCCN(C)C)C(=O)c3ccc4c(c3)OCCO4)sc2c1` reads “inactive”; that for `O=C(Nc1ccc2nc(SCCOc3ccccc3)sc2c1)c1ccco1`, “inactive”. The result for `Cc1cc(C)nc(N/N=C/c2c(CO)cnc(C)c2O)n1` reads “inactive”; that for `O=C(Nc1ccccc1)c1ccc2c(c1)OCCCO2`, 3.16 µM (active); that for `O=C(COC(=O)c1ccc2c(c1)OCCO2)NCc1ccccc1Cl`, “inactive”.

Turning to `NC(=O)Cc1nc2scc(-c3ccc(Cl)cc3)c2c(=O)[nH]1`, the Potency result was “inactive”. The result for `CCOc1cc(C(C(=O)NCC2CCCO2)N(C(=O)Cn2nnc3ccccc32)c2cccc(OC)c2)ccc1O` (stereo not given) reads “inactive”. The result for `COC(=O)c1ccc(C(=O)OC)c(NC(=S)N2CCN(c3ccc(F)cc3)CC2)c1` reads “inactive”; that for `CCOc1cc(N2CCOCC2)c(OCC)cc1NC(=O)COc1cccc(Cl)c1`, “inactive”; that for `O=C(CN1CCN(c2ccccn2)CC1)N1CCc2ccccc21`, “inactive”. The result for `Cc1ccc(Nc2nc(CSc3nnc(-c4ccncc4)n3-c3ccccc3C)cs2)cc1` reads 8.91 µM (active). `CCC/C=C(\CCC)C(NC(=O)Cc1ccccc1)c1ccc(C(=O)OC)cc1` (stereo not given): the Potency is 6.51 µM (active). The result for `COc1ccc(C(=O)OCc2cc(=O)n3ccsc3n2)cc1F` reads “inactive”; that for `COc1ccc(NC(=O)/C(C#N)=C\c2cc(OC)c(OCc3ccc(C(=O)O)cc3)cc2Br)cc1`, “inactive”; that for `CCC(=O)OCCNc1nc(-c2ccccc2)nc2ccccc12`, “inactive”.

As for `CCCCC(CCC(=O)Nc1ccc(C(=O)OCC)cc1)C(=O)O` (stereo not given), the Potency entry was “inactive”. The result for `O=C(NCc1ccc(Cl)cc1)C(=O)NCC1CCCN1S(=O)(=O)c1cccs1` (stereo not given) reads “inactive”; that for `O=C(COC(=O)c1cnccn1)Nc1ccc(Cl)cc1C(F)(F)F`, “inactive”. The result for `Cc1c(CCO)c(=O)[nH]n1C(=O)c1c(F)cccc1F` reads 4.11 µM (active); that for `CCn1nnc2cc(C(=O)Nc3ccc(C(=O)OC(C)C)cc3)ccc21`, “inactive”; that for `O=C(CN1CCC(NC(=O)Nc2ccccc2)CC1)Nc1cccc([N+](=O)[O-])c1`, “inactive”. The result for `O=C(Nc1ncccc1O)c1ccc(S(=O)(=O)N2CCCC2)cc1` reads “inactive”; that for `CC(C)(C)NCC(O)COc1cccc2[nH]c(=O)[nH]c12` (stereo not given), “inactive”; that for `CCOc1ccc(-c2cc(C(=O)N/N=C/c3ccc(O)cc3)c3ccccc3n2)cc1`, 1.41 µM (active). `COc1ccc(CC(=O)Nc2nc(-c3ccc(F)c(F)c3)cs2)cc1OC`: the Potency was 11.2 µM (active). The result for `O=C(COC(=O)c1n[nH]c2ccccc12)Nc1ccccc1Br` reads “inactive”; that for `O=c1[nH]c(CCl)nc2cc(-c3ccc(Cl)cc3)sc12`, 10 µM (active).

For `COc1cccc(-c2cc(C(=O)N/N=C/c3ccc(OC)c(COC(C)=O)c3)c3ccccc3n2)c1`, the Potency result is “inactive”. The result for `O=C(NCc1ccc(F)cc1)c1ccc2nc(N3CCCCC3)sc2c1` reads “inactive”; that for `CS(=O)(=O)N(CC(=O)N1CCc2ccccc2C1)c1ccc(Br)cc1`, “inactive”; that for `CN(O)C(=S)c1ccccc1`, 6.31 µM (active). The result for `COc1ccc(C(=O)NCC(c2ccco2)N2CCc3ccccc32)cc1OC` (stereo not given) reads “inactive”; that for `COc1ccccc1CNC(=O)C(=O)NCC(c1ccco1)S(=O)(=O)c1ccc(F)cc1` (stereo not given), “inactive”; that for `COc1ccc(/C=C(\NC(=O)c2ccc(OCC(C)C)cc2)C(=O)OCc2ccco2)cc1`, 12.6 µM (active). The result for `N#CC1(Nc2ccc(-c3ccc(Cl)cc3)cc2)CCCC1` reads “inactive”; that for `O=[N+]([O-])c1ccc(C=NN=Cc2ccc([N+](=O)[O-])cc2)cc1`, “inactive”. For the molecule `CCN(CC)CCN(C(=O)c1ccc(S(=O)(=O)N2CCOCC2)cc1)c1nc2cc3c(cc2s1)OCCO3`, the Potency entry was “inactive”.

As to `CCOc1ccccc1-c1nc(CN2CCC(C(=O)N3CCOCC3)CC2)c(C)o1`, the Potency entry is “inactive”. The result for `COc1ccc(/C=C2\SC(=O)N(CCC(=O)NC3CCS(=O)(=O)C3)C2=O)cc1` (stereo not given) reads “inactive”; that for `CCOC(=O)CC1C(=O)NCCN1c1nc2c(C)cccn2c(=O)c1/C=C1\SC(=S)N(C(C)CC)C1=O` (stereo not given), 6.31 µM (active). The result for `COCC(C)n1c(SCc2ccc(C(=O)OC)o2)nc2ccccc2c1=O` (stereo not given) reads 10.3 µM (active). On to `O=C(Nc1ccccc1Cl)c1ccc2nsnc2c1`, for which the Potency result was “inactive”.

For the molecule `N=C1c2ccccc2-c2ccccc21`, the Potency result was “inactive”. With `CCCN1CCN(C(=O)CCCNC(=O)c2ccc(Cl)cc2)CC1`, the Potency entry was “inactive”. Consider `COc1ccccc1-c1n[nH]c2c1[C@H](C)CC[C@H]2C(C)C`, for which the Potency entry is “inactive”. The result for `O=C(Nc1ccn(Cc2ccccc2)n1)c1n[nH]c([N+](=O)[O-])c1Cl` reads 7.31 µM (active); that for `COC(=O)CN(C(=S)Nc1ccc(Cl)cc1)C1CC(=O)N(c2ccc(OC)cc2)C1=O` (stereo not given), “inactive”.

Source of the values: PubChem BioAssay AID540256 (National Center for Advancing Translational Sciences (NCATS), 2011).
